Results published in the supplement of paper PMC6555819.

These sequences were tested on PPARg DBDmut IVT, anti-PPARg (DBD mutation: PPARg1 K132A/R137A, NR concentration 270 nM) (assay: PBM binding z-score (relative to random genomic background probes); higher = stronger binding; sequences stand for … in GC…GCGATTGACAGCGTAGAATGAAGG).
Outline: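 Ligand-free nuclear receptor dimers were bound for 1 h to custom Agilent 4×180K protein-binding microarrays. Detection used antibodies against each partner (one per run). Binding z-scores rest on regression-normalized fluorescence, with random background probes as the reference.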
Sequence TATACAGGGTCAAAGGCCACAGTACGAATGTCGA has a PBM binding z-score of 1.95. Work on GATACAGGGTCAGCTAGAGCCCAGAGTATGGAAA yielded a PBM binding z-score of -0.697. TATACAGGGACAAAGGCCAGAGTACGAATGTCGA was tested, and the PBM binding z-score was 0.636. Sequence TCGAGTAGGTTAGGGGCATTGAGAATGGCGTCGA has a PBM binding z-score of -0.696. CCTCGGAGGACAGAAGGTCAGAGCTGTCCGCTTT showed a PBM binding z-score of -1.28. With CGTCCAAGGTCATAGGAGGTCCGTGAAGACAGAT the PBM binding z-score was 0.63. With AGTCAAAGTCCACTAGGTAACGTAAGATTCAGCT the PBM binding z-score was 0.228. In the case of CCTTACGGGTCACGAGGTTATAGAACGACGAGCG, the PBM binding z-score is reported as 0.157. TGAATGAGGTTATAAGAACAGGGAACGTTGCAAA gave a PBM binding z-score of 0.453. CGAACTACGTCATTGACAGGACAGTGAATAGTAA was tested, and the PBM binding z-score was 0.69. ATACCAAGGTGATCGTGAGGTGGTTGATACTAAC showed a PBM binding z-score of 0.15. With TCTAGTTGCTCACGGAGGTCACACACGACGGGTA the PBM binding z-score was 0.565. With CCTCGGGGGACAACAGGAGGTCAGAGCTGCCAGA the PBM binding z-score was 0.197. Sequence CTCGAAAGGTCGGTTGAGGTGAGTATTCGGATAA has a PBM binding z-score of 0.135. For TAGCCTAGGTCATATCGGGCCAGTATACGCTATA, the PBM binding z-score was 0.0699. Work on AGAACGAGGGCACGCTGAGTTGTTAGCAGAGTAG yielded a PBM binding z-score of 0.0717. Sequence ACAGACTGGTGATGAAGGTAACTCAGGCTATCAT has a PBM binding z-score of -0.143. CTCGAAAGGTCGTGCTCAGGTGAGTCTACCAAAC showed a PBM binding z-score of -0.101. AGAACGAGGGCACGCTGAGTTGACAGCAGAGTAG was tested, and the PBM binding z-score was 0.377. For ACTAGCAAGCCAAGTTTGGGTCACTCAAACAAAG, the PBM binding z-score was -0.652. With CCTTACGGCTCAAGGTTATAGCACGGGTGGTACG the PBM binding z-score was -0.222. Work on CCTATTAGTTGACCATAAGGGCTACCGAAGCTCG yielded a PBM binding z-score of 0.311. Sequence CGAACTAGGTCAAGGAAAGTGAATCTCCGCACGC has a PBM binding z-score of 0.515. With TGTCAAAGTTCAAAGGTAACGTAAGTATCCACAC the PBM binding z-score was 1.15. GCTGCTAGGTCAACTGATGGTCAGCCAAAGCTCG gave a PBM binding z-score of -0.45. CATGCAGGGTCAGCTAGGCCAGAGTAGGGACGGC was tested, and the PBM binding z-score was -0.095. TCATGTAGATCAACAGGAGGTTAAGAAAGATCGA showed a PBM binding z-score of 0.653. In the case of TTACCAAGGAGAAAGGTCGTTGATGCACGCCTTG, the PBM binding z-score is reported as 0.131. AGTTAAAGTTCATCTAGGTAACGTAAGATATGCT showed a PBM binding z-score of 1.41. CGAACTAGGTCATTGACAGGCCAGTGAATAGTAA gave a PBM binding z-score of 1.34. GCTGCTAGGTCAACTGATGGTCAGGTAAAGCTCG was tested, and the PBM binding z-score was -0.724. In the case of TCTAGCAGGCCAGAGGGTCACACAAGAGGTACGG, the PBM binding z-score is reported as -0.172. With ATATGTCGGTTAGCTGGGGTCATTCAGACTAGGC the PBM binding z-score was 0.777. TCATATAGGTAATTCAGGTGAAAGTCGGCATCTA showed a PBM binding z-score of 1.6. CCTCGAAGGACAGAAGGTCAGAGCTGTCCGCTTT showed a PBM binding z-score of -1.97. TGAATGATGTTAAAGATCAGGGAACGTGGCGTCG was tested, and the PBM binding z-score was 0.88. With TCCTATAGGTAATACAGGTGAAAGTCGGCATCTA the PBM binding z-score was 0.687. With ACTAGCAGGCCAAGTTGGGGTCACTCAAACAAAG the PBM binding z-score was -0.538. For CGTCCAAGGTCATAGGAGGGCAGTGAAGACAGAT, the PBM binding z-score was 0.568. With ATCTAAAGGTCGACGAGGTGAGTATACACCGTTT the PBM binding z-score was 0.877.
